Bioassay records as filed in PubChem.
Sampled rows, rich in hits. Any-hit rate of the full collection: about 7.7%.
TbPYK inhibitor – qHTS of Trypanosoma Brucei Inhibitors. TbPYK enzyme, Kinase-Glo Plus ATP luminescence, 45 min. Potency, µM (series often up to 76.8 µM), hits mostly inhibitors. 0.12% of 410,000 active; further: nearly all actives have a fitted effect of over 50% in size
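Quantitative HTS: titrated library compounds versus trypanosomal pyruvate kinase in TEA buffer (pH 7.2) containing KCl, MgCl2, BSA and Tween-20. Reactions were initiated with ADP, 130 uM final. Kinase-Glo Plus luminescence was read after 45 min at RT.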
FMDV antiviral – High Throughput Screening for Foot and Mouth Disease Virus Antivirals; FMDV antiviral cell-based qHTS; Potency, µM (titrated, usually from 57.9 µM), actives largely listed as inhibitors; 1.2% of 410,000 active; calls by dose curve; tested in HEK293T cells; further: read-out not given here; nearly all actives have a fitted effect of over 45% in size
FBPA Giardia inh – qHTS Assay for Inhibitors of Fructose-1,6-bisphosphate Aldolase from Giardia Lamblia; purified Giardia FBPA; Potency, µM (series often up to 59.6 µM), hits mostly inhibitors; 0.71% of 290,000 active; further: nearly all actives have a fitted effect of over 55% in size
Target sequence (A8B2U2 whole entry, looked up): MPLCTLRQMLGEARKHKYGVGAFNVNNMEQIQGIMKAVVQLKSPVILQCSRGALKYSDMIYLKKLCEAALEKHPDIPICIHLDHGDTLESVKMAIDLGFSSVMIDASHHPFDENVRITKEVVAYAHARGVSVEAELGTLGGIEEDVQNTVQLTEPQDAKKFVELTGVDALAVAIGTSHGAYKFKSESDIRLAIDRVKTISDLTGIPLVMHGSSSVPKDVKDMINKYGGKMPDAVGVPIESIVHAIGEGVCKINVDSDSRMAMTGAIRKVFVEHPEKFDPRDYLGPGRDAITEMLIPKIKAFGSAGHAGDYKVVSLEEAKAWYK
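40 nM FBPA preincubated 10 min at RT with compound (up to 57.5 uM final), then substrate plus GAPDH/TPI/NAD/arsenate coupling and diaphorase/resazurin added. Fluorescence read after 20 min at RT, 525/598 nm.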
HCMV antiviral – qHTS Assay for inhibitors of the human cytomegalovirus (HCMV) | activity change, negative = inhibition, % at 57.5 µM | 4.5% of 410,000 active | HFF cells, HCMV-luciferase reporter, 72 h; hits give low values; in the data active means activity change below about -60%; inconclusive means no clear call, values can overlap the other calls; inactive means above about -39%
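Human foreskin fibroblasts infected with luciferase-reporter HCMV at MOI 1 PFU/cell, compounds at two doses. Luciferase measured 72 h post infection; normalized to buffer-only basal and Salinomycin (10uM) controls.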
RE007 growth inh – qHTS Assay for Inhibitors of the HIV-1 protein Vpr | S. pombe RE007 Vpr strain, BacTiter-Glo ATP luminescence, 24 h | Potency, µM (doses to about 92.2 µM), most hits filed as inhibitors | 0.21% of 360,000 active; active means well fitted falling curve with a large enough effect; inconclusive means small, poorly fitted or top-dose-only effect; inactive means no such curve, though single readings can be large or run the other way; further: nearly all actives have a fitted effect of over 50% in size
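Fission yeast strain RE007, carrying one chromosomally integrated HIV-1 vpr copy, was seeded at OD 0.01 in PMG+AL medium with 23 nL pinned compound. After 24 h at 30 °C and 99% humidity, viability was read by BacTiter-Glo luminescence.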
Sm TGR inh – qHTS Assay for the Inhibitors of Schistosoma Mansoni Peroxiredoxins. AID 485364, 2010. purified TGR, DTNB reduction, TNB absorbance 405 nm. 3% of 360,000 active. Potency, µM (series often up to 114 µM), most hits filed as inhibitors; further: nearly all actives have a fitted effect of over 60% in size
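Kinetic colorimetric format: TGR-catalysed, NADPH-driven DTNB reduction monitored via TNB absorbance. Enzyme dispensed at 20 nM; compound exposure 15 min at room temperature before reaction start.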
A number is an active result; i = inactive; ? = inconclusive; nt = not tested or not shown; + = active, no number; [ ] = dose if it differs, or a comment. Unless noted, the call rests on the fitted dose curve; in most records, active means well fitted curve in the direction sought with a large enough effect; inconclusive means small, poorly fitted or top-dose-only effect, or another doubt; inactive means no such curve, though single readings can be large; an effect the other way counts as inactive or inconclusive.

SMILES	TbPYK inhibitor	FMDV antiviral	FBPA Giardia inh	HCMV antiviral	RE007 growth inh	Sm TGR inh
COC(=O)c1ccccc1NC(=O)CCC(=O)N1CC(C)Sc2ccccc21 (stereo unspecified)	i	i	nt	i	nt	i
Cc1ccc(OCCCCN2CCC(C)CC2)c(Br)c1	i	i	i	-67	i	i
O=C(CSc1nnc(-c2ccncc2)n1Cc1ccco1)Nc1nc(-c2ccccc2)cs1	i	17.8µM	i	i	i	?
CCn1cc(CN2CCCC(CO)(Cc3ccc(F)cc3)C2)c2ccccc21 (stereo unspecified)	i	i	i	-64	i	i
Cc1cc(=O)n(Cc2cccc(F)c2)c2c1c(C)nn2-c1cccc(F)c1	i	i	nt	i	nt	i
O=C(/C=C/c1ccc2c(c1)OCO2)c1c(O)n(CCC2=CCCCC2)c(=O)[nH]c1=O	i	?	i	i	i	?
Cn1c(-c2c(N)n(C3CCCC3)c3nc4ccccc4nc23)nc2ccccc21	i	i	i	?	7.1µM	i
O=C(c1cccc(Cl)c1)N1CCCC(Cn2cc(C(=O)N3CCCC3)nn2)C1 (stereo unspecified)	nt	i	nt	nt	nt	nt
CC(C)CNS(=O)(=O)c1ccc(CCC(=O)NCc2ccco2)cc1	i	i	i	i	i	45µM
COc1cc(NC(=O)COn2nnc3ccc(S(C)(=O)=O)cc32)cc(OC)c1	i	i	i	-68.0	i	i
Cc1ccccc1Nc1nc(N)c(C(=O)c2ccccc2Cl)s1	i	i	nt	-69	nt	i
CCCCN1C(=O)c2ccc(C(=O)Nc3ccc(C)c(S(=O)(=O)N(C)C)c3)cc2C1=O	i	18µM	i	i	i	i
C[C@@H]1CN([C@H](C)CO)C(=O)c2cccc(NC(=O)Nc3ccc(F)cc3)c2O[C@H]1CN(C)C(=O)Nc1ccc(C(F)(F)F)cc1	i	?	nt	-61	i	nt
OCC1OC(n2ccc3c(NO)ncnc32)C(O)C1O (stereo unspecified)	i	?	nt	-98	i	nt
CN(C)c1ccc(/C=C/[N+](=O)[O-])cc1	i	i	i	i	i	i
Cc1ccc(S(=O)(=O)CCC(=O)N(CCN2CCOCC2)c2nc3ccccc3s2)cc1	i	i	nt	i	i	35.5µM
C[C@@H](O[C@H]1OCCN(Cc2n[nH]c(=O)[nH]2)[C@@H]1c1ccc(F)cc1)c1cc(C(F)(F)F)cc(C(F)(F)F)c1	i	nt	nt	nt	nt	nt
Cc1ccc(CNC(=O)COc2ccc(C(=O)c3ccc(F)cc3)cc2)cc1	i	i	i	-75	i	i
COC(=O)C1=C(C)N(Cc2ccccc2)C(=NCCCCO)N[C@H]1c1cccc(C(F)(F)F)c1	i	i	i	i	i	i
COC(=O)CCCC1=CC2=C(c3ccccc3)C(=O)C(C)(OC(=O)C3CCCC3)C(=O)C2=CN1c1ccccc1 (stereo unspecified)	i	i	?	i	i	i
O=C(/C=C/c1ccc(O)cc1)c1ccc(NC2=C(N3CCCCC3)C(=O)c3ccccc3C2=O)cc1	i	?	?	-98.7	i	25.1µM
COc1cccc(Cl)c1NC(=O)N1CCN(c2ccnc3cc(Cl)ccc23)CC1	i	i	i	?	i	i
COc1ccccc1-c1ccnc(-n2ncc(C(=O)NCc3cccc(C)n3)c2C)n1	nt	i	nt	nt	nt	nt
Cc1ccc(NC(=O)Cn2c(=O)c3ccccc3n3nncc23)cc1	i	i	nt	i	nt	i
NC(=O)c1ccc(C[C@H](C(=O)O)N2C(=O)c3ccc(C(=O)O)cc3C2=O)cc1	nt	nt	i	nt	nt	i
SMILES	TbPYK inhibitor	FMDV antiviral	FBPA Giardia inh	HCMV antiviral	RE007 growth inh	Sm TGR inh
O=c1[nH]c(SCc2ccc(F)cc2)nc2c1CCCC2	i	i	nt	i	nt	i
CCOC(=O)c1ccccc1NC(=O)Nc1cc2c(cc1N1CCCCC1)n(C)c(=O)n2C	i	i	nt	i	nt	i
COc1ccc(NC(=O)CSc2c3c(nc4ccc(Cl)cc24)CCCC3)cc1Cl	i	?	nt	-80	nt	i
CCOc1cccc(/C(O)=C2/C(=O)C(=O)N(CCN3CCOCC3)C2c2cccnc2)c1 (stereo unspecified)	i	i	i	i	i	i
CCOC(=O)CSc1nc(-c2ccc(OCC)cc2)cc(C(F)(F)F)c1C#N	i	i	nt	i	nt	i
CCc1ccc(O)c(CNCCNCc2cc(CC)ccc2O)c1	i	?	nt	?	i	i
COc1ccc(/C=C/C(=O)c2ccc(O)cc2)cc1CN1CCOCC1	i	?	i	?	i	i
Cc1cc(C=C2C(=O)N(C)C(=O)N(C)C2=O)c(C)n1-c1ccccc1	i	i	i	i	i	i
COc1ccccc1CNc1ncnc2onc(-c3ccc(Cl)cc3)c12	i	i	nt	i	nt	i
CC1(C)CC(=O)C2=C(C1)N(Cc1cccnc1)C(=O)C2(NC(=O)c1cccnc1)C(F)(F)F (stereo unspecified)	i	i	i	i	i	i
O=S1(=O)N[C@@H](Cc2ccccc2)COc2cccc(NCCCN3CCOCC3)c21	nt	nt	nt	i	nt	nt
Cc1cc2c(c(=O)n1CCCn1ccnc1)C(c1ccco1)C(C#N)=C(N)O2 (stereo unspecified)	i	i	i	i	i	i
CCOc1ccc(CCN2C(=S)N([C@@H](Cc3ccccc3)CN3CCC[C@@H]3CN3C(=S)NC[C@@H]3Cc3ccc(O)cc3)C[C@@H]2CC(C)C)cc1	i	i	nt	i	i	nt
COc1ccccc1-c1c(C)nn2c(N3CCC(C)CC3)cc(C)nc12	i	25µM	i	i	i	i
Cc1cc(N2CCN(C(=O)Oc3ccc([N+](=O)[O-])cc3)CC2)c2ccccc2n1	i	25µM	nt	?	?	nt
COc1cc(CC(C)N)cc2c1OCO2 (stereo unspecified)	i	nt	nt	nt	nt	nt
COc1ccc(CCNC(=O)Cc2c(C)c3c(cc(C)c4c(C)c(C)oc43)oc2=O)cc1	i	i	nt	i	nt	i
Cc1cccc(CNC(=O)c2cccc(NC(=O)N3CCSc4ncccc43)c2)c1	i[15.4 µM]	i	nt	+	nt	i
CN(CCc1ccccc1)C(=O)c1ccc(NC(=O)Cc2ccc(NC(=O)C3CCN(C(=O)c4ccccc4)CC3)cc2)cc1	i	i	nt	-62.5	i	nt
